Laboratory results reported in PubChem BioAssay AID1159580 (chemical genetic matrix, 2015).
The campaign covered roughly 5,500 compounds. About 2,000 (36%) were called active. Not shown: some 18% with an inconclusive outcome. No stated cut-off is given here; in the data, active means normalized growth mostly below about 0.91 (no sharp cut-off); inconclusive means no clear call, values can overlap the other calls; inactive means mostly above about 0.92. Some of the results follow.

Assay: chemical genetic growth profiling, strain panel (AID 1159580);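 further: tested at 20 µM; growth read once vehicle control cultures reached saturation at 30 °C; 1 = growth at the plate median or of vehicle wells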
Details: growth OD

Measured: normalized growth

C=C1[C@H]2CC[C@@]3(C)[C@H](c4ccoc4)OC(=O)C[C@]13O[C@H]1C[C@H](O)C(C)(C)[C@H](CC(=O)OC)[C@]12C
inactive: S. cerevisiae deletion strains, locus YJR066W, strain TOR1, stronger effect = lower value 0.936 | S. cerevisiae deletion strains, locus YJR075W, strain HOC1, stronger effect = lower value 0.994 | S. cerevisiae deletion strains, locus YKL009W, strain mrt4, stronger effect = lower value 0.997 | S. cerevisiae deletion strains, locus YKL068W, stronger effect = lower value 1.02 | S. cerevisiae deletion strains, locus YKL085W, strain MDH1 (second series), stronger effect = lower value 1 | S. cerevisiae deletion strains, locus YKL085W, strain MDH1, stronger effect = lower value 1 | S. cerevisiae deletion strains, locus YKL160W, strain elf1, stronger effect = lower value 0.998 | S. cerevisiae deletion strains, locus YKR001C, strain vps1, stronger effect = lower value 1.01 | S. cerevisiae deletion strains, locus YKR026C, strain gcn3, stronger effect = lower value 1.02 | S. cerevisiae deletion strains, locus YKR091W, strain srl3, stronger effect = lower value 1.02 | S. cerevisiae deletion strains, locus YLL001W, strain dnm1, stronger effect = lower value 1.01 | S. cerevisiae deletion strains, locus YLL026W, stronger effect = lower value 1.01 | S. cerevisiae deletion strains, locus YLL041C, strain sdh2, stronger effect = lower value 1.01 | S. cerevisiae deletion strains, locus YLR027C, strain aat2, stronger effect = lower value 1.01 | S. cerevisiae deletion strains, locus YLR039C, strain RIC1, stronger effect = lower value 0.969 | S. cerevisiae deletion strains, locus YLR058C, strain SHM2, stronger effect = lower value 1.01 | S. cerevisiae deletion strains, locus YLR102C, strain apc9, stronger effect = lower value 1.01 | S. cerevisiae deletion strains, locus YLR113W, strain HOG1, stronger effect = lower value 1.04 | S. cerevisiae deletion strains, locus YLR221C, strain rsa3, stronger effect = lower value 1.03 | S. cerevisiae deletion strains, locus YLR258W, strain gsy2, stronger effect = lower value 1 | S. cerevisiae deletion strains, locus YLR262C, strain YPT6 (second series), stronger effect = lower value 0.994 | S. cerevisiae deletion strains, locus YLR262C, strain YPT6, stronger effect = lower value 0.938 | S. cerevisiae deletion strains, locus YLR268W, strain sec22, stronger effect = lower value 1.01 | S. cerevisiae deletion strains, locus YLR320W, strain mms22, stronger effect = lower value 1.03 | S. cerevisiae deletion strains, locus YLR342W, strain FKS1, stronger effect = lower value 1.02 | S. cerevisiae deletion strains, locus YLR357W, strain rsc2, stronger effect = lower value 1.03 | S. cerevisiae deletion strains, locus YLR370C, strain arc18, stronger effect = lower value 1 | S. cerevisiae deletion strains, locus YLR371W, strain rom2, stronger effect = lower value 1.02 | S. cerevisiae deletion strains, locus YLR384C, strain iki3, stronger effect = lower value 1.01 | S. cerevisiae deletion strains, locus YLR418C, strain cdc73, stronger effect = lower value 0.997 | S. cerevisiae deletion strains, locus YML016C, strain PPZ1, stronger effect = lower value 1 | S. cerevisiae deletion strains, locus YML032C, strain rad52, stronger effect = lower value 1.01 | S. cerevisiae deletion strains, locus YML120C, strain ndi1, stronger effect = lower value 0.998 | S. cerevisiae deletion strains, locus YML124C, strain tub3, stronger effect = lower value 1.02 | S. cerevisiae deletion strains, locus YMR058W, strain fet3, stronger effect = lower value 1.05 | S. cerevisiae deletion strains, locus YMR078C, strain ctf18, stronger effect = lower value 1.02 | S. cerevisiae deletion strains, locus YMR125W, strain sto1, stronger effect = lower value 1 | S. cerevisiae deletion strains, locus YMR129W, stronger effect = lower value 1.01 | S. cerevisiae deletion strains, locus YMR205C, strain PFK2, stronger effect = lower value 1.01 | S. cerevisiae deletion strains, locus YMR223W, strain ubp8, stronger effect = lower value 1.01 | S. cerevisiae deletion strains, locus YMR231W, strain pep5, stronger effect = lower value 1.01 | S. cerevisiae deletion strains, locus YMR263W, strain SAP30, stronger effect = lower value 1.01 | S. cerevisiae deletion strains, locus YMR307W, strain GAS1, stronger effect = lower value 1.03 | S. cerevisiae deletion strains, locus YNL067W, strain RPL9B, stronger effect = lower value 1 | S. cerevisiae deletion strains, locus YNL071W, strain lat1, stronger effect = lower value 1.01 | S. cerevisiae deletion strains, locus YNL153C, strain GIM3, stronger effect = lower value 1.01 | S. cerevisiae deletion strains, locus YNL183C, strain NPR1, stronger effect = lower value 0.943 | S. cerevisiae deletion strains, locus YNL209W, strain ssb2, stronger effect = lower value 1.04 | S. cerevisiae deletion strains, locus YNL233W, strain BNI4, stronger effect = lower value 0.988 | S. cerevisiae deletion strains, locus YNL248C, strain rpa49, stronger effect = lower value 1.05 | S. cerevisiae deletion strains, locus YNL250W, strain rad50, stronger effect = lower value 1.01 | S. cerevisiae deletion strains, locus YNL271C, strain bni1, stronger effect = lower value 0.995 | S. cerevisiae deletion strains, locus YNL298W, strain CLA4, stronger effect = lower value 1.02 | S. cerevisiae deletion strains, locus YNL307C, strain MCK1, stronger effect = lower value 1.02 | S. cerevisiae deletion strains, locus YNL322C, strain KRE1 (second series), stronger effect = lower value 1.02 | S. cerevisiae deletion strains, locus YNL322C, strain KRE1, stronger effect = lower value 1 | S. cerevisiae deletion strains, locus YNR049C, strain mso1, stronger effect = lower value 1.02 | S. cerevisiae deletion strains, locus YNR052C, strain pop2, stronger effect = lower value 1.02 | S. cerevisiae deletion strains, locus YOL006C, strain TOP1, stronger effect = lower value 1 | S. cerevisiae deletion strains, locus YOL012C, strain htz1 0.768 | S. cerevisiae deletion strains, locus YOL147C, strain pex11, stronger effect = lower value 1.02 | S. cerevisiae deletion strains, locus YOR001W, strain rrp6, stronger effect = lower value 1.03 | S. cerevisiae deletion strains, locus YOR061W, strain CKA2, stronger effect = lower value 1 | S. cerevisiae deletion strains, locus YOR069W, strain VPS5, stronger effect = lower value 1 | S. cerevisiae deletion strains, locus YOR070C, strain gyp1, stronger effect = lower value 1.03 | S. cerevisiae deletion strains, locus YOR080W, strain dia2, stronger effect = lower value 1.02 | S. cerevisiae deletion strains, locus YOR083W, strain WHI5, stronger effect = lower value 0.999 | S. cerevisiae deletion strains, locus YOR106W, strain vam3, stronger effect = lower value 0.998 | S. cerevisiae deletion strains, locus YOR136W, strain idh2, stronger effect = lower value 1.02 | S. cerevisiae deletion strains, locus YOR144C, strain elg1, stronger effect = lower value 1.02 | S. cerevisiae deletion strains, locus YOR184W, strain ser1, stronger effect = lower value 1.02 | S. cerevisiae deletion strains, locus YOR231W, strain MKK1, stronger effect = lower value 0.985 | S. cerevisiae deletion strains, locus YOR265W, strain rbl2, stronger effect = lower value 1 | S. cerevisiae deletion strains, locus YOR270C, strain vph1, stronger effect = lower value 1.01 | S. cerevisiae deletion strains, locus YOR290C, strain snf2, stronger effect = lower value 0.974 | S. cerevisiae deletion strains, locus YOR316C, strain cot1, stronger effect = lower value 1.02 | S. cerevisiae deletion strains, locus YPL051W, strain arl3, stronger effect = lower value 1.02 | S. cerevisiae deletion strains, locus YPL078C, strain atp4, stronger effect = lower value 0.985 | S. cerevisiae deletion strains, locus YPL106C, strain sse1, stronger effect = lower value 1 | S. cerevisiae deletion strains, locus YPL240C, strain hsp82, stronger effect = lower value 1.01 | S. cerevisiae deletion strains, locus YPL256C, strain CLN2, stronger effect = lower value 0.981 | S. cerevisiae deletion strains, locus YPR119W, strain clb2, stronger effect = lower value 1.01 | S. cerevisiae deletion strains, locus YPR141C, strain kar3, stronger effect = lower value 1.02 | S. cerevisiae deletion strains, locus YPR163C, strain tif3, stronger effect = lower value 1.01 | S. cerevisiae deletion strains, locus YPR167C, strain met16, stronger effect = lower value 1.02 | S. cerevisiae deletion strains, strain wtn01, stronger effect = lower value 1.01 | S. cerevisiae strains, strain wild type, stronger effect = lower value 1.01
